Consider 108 molecules from PubChem BioAssay AID372 (MTDP, 2006).

Out of some 100,000 compounds screened, about 770 (0.77%) were called active. Rule as the data show it: active = inhibition above about 50%; inactive = the rest. The entries come from a sample that favours actives as a whole.

Broadly, the inhibition is the drop in the measured response relative to a control, in per cent.

The assay concerns the target Gag-Pol polyprotein (Human immunodeficiency virus type 1 group M subtype B (isolate HXB2)) (UniProt P04585). The experiment in a line: RNase H inhibition, HIV 1 Gag Pol polyprotein, FRET biochemical assay, screening (AID 372). To be noted: HIV-1 RT RNase H, FRET RNA/DNA substrate fluorescence; at 10 µM; active compounds read high.
As for `COc1ccc(-c2n[nH]c(=S)n2N=Cc2ccc(-c3ccccc3)cc2)cc1`, the inhibition was 45% (inactive).

`COc1ccccc1C(=O)NC(=S)Nc1cc([N+](=O)[O-])ccc1Cl`: the inhibition was 6% (inactive).

With `O=C(COc1ccccc1)Nc1cc(C(F)(F)F)cc(C(F)(F)F)c1`, the inhibition is 0% (inactive).

`COc1ccc2c(c1)c(=O)oc1cc(OCC(=O)c3ccc(F)cc3)ccc12`: the inhibition was 34% (inactive).

As to `CCOC(=O)c1c(C)oc2ccc(NS(=O)(=O)c3cc(C)ccc3C)cc12`, the inhibition was 22% (inactive).

`O=C(Nc1ccc(F)cc1)Nc1nnc(-c2ccccc2SCc2ccccc2)s1`: the inhibition was 25% (inactive).

Consider `COc1cc(CN2CCN(Cc3ccc4c(c3)OCO4)CC2)c([N+](=O)[O-])cc1OC`, for which the inhibition is 6% (inactive).

`O=[N+]([O-])c1cc(C=Nn2c(-c3ccc(Cl)cc3Cl)n[nH]c2=S)ccc1Cl`: the inhibition was 37% (inactive).

As for `Cc1ccc(Cc2cnc(NC(=O)c3ccc(Br)cc3)s2)cc1`, the inhibition was 0% (inactive).

In the case of `CCOC(=O)CNC1=C([N+](=O)[O-])C(=O)CC(C)(C)C1`, the inhibition is 0% (inactive).

Take `Cc1ccc(N(CC(=O)NCCOc2ccc(F)cc2)S(=O)(=O)c2ccccc2)cc1C`: the inhibition is 5% (inactive).

Take `COC(=O)C1=C(C)NC2=C(C(=O)CC(c3ccccc3)C2)C1c1cc(Br)c(O)c(OC)c1` (stereo not drawn): the inhibition was 15% (inactive).

`C=CCc1cccc2cc(C(=O)Nc3ccc(Cl)c(Cl)c3)c(=O)oc12`: the inhibition was 62% (active).

In the case of `C/C(=N/NC(=O)C1COc2cc3ccccc3cc2O1)c1ccc([N+](=O)[O-])cc1` (stereo not drawn), the inhibition is 10% (inactive).

In the case of `CC(C)(C)c1ccc(C(=O)NC2CCCC2)cc1`, the inhibition is 2% (inactive).

On to `COc1ccc(OC)c(C2NC(=S)NC(C)=C2C(=O)OCCc2ccccc2)c1` (stereo not drawn), for which the inhibition is 21% (inactive).

Regarding `C/C(=C\c1cccc2ccccc12)[N+](=O)[O-]`, the inhibition is 53% (active).

For the molecule `COc1ccc(N=C(C)c2cc(Cl)ccc2O)cc1`, the inhibition was 31% (inactive).

Turning to `Cc1cc(C)cc(NS(=O)(=O)c2ccc3ccccc3c2)c1`, the inhibition is 14% (inactive).

With `O=C(O)c1ccc(C(=O)Nc2ccc(I)cc2)c(C(=O)O)c1`, the inhibition is 9% (inactive).

As for `O=C1OC(c2ccccc2)=C/C1=C/c1ccc(Cl)cc1`, the inhibition was 7% (inactive).

Take `Cc1ccc(NC(=O)C(=NNc2ccccc2)C(=O)Nc2ccc(C)cc2)cc1`: the inhibition is 0% (inactive).

Regarding `Cc1ccc(/C=C2\SC(=S)N(CCC(=O)Nc3ccc(S(=O)(=O)Nc4nccs4)cc3)C2=O)cc1`, the inhibition is 23% (inactive).

In the case of `O=S(=O)(Nc1cccc(Br)c1)c1ccc2ccccc2c1`, the inhibition is 50% (active).

Take `CC(C)=NNC(=O)C(=O)Nc1cccc(Cl)c1`: the inhibition was 10% (inactive).

For the molecule `Oc1c(Br)cc(Cl)cc1/C=C/c1ccc2cccc(O)c2n1`, the inhibition was 15% (inactive).

As for `O=C(/C=C\c1ccc([N+](=O)[O-])cc1)Nc1ccc(N2CCOCC2)cc1`, the inhibition is 7% (inactive).

Turning to `O=C1C(=Cc2ccc(I)o2)C(=O)c2ccccc21`, the inhibition is 9% (inactive).

For `CCOC(=O)C1=NN(c2ccccc2)C(=O)/C1=C\c1ccc(F)cc1`, the inhibition was 0% (inactive).

In the case of `O=C1/C(=C/c2ccc(O)c([N+](=O)[O-])c2)SC(=S)N1Cc1ccccc1`, the inhibition is 23% (inactive).

Take `O=C(N/N=C/c1ccccc1[N+](=O)[O-])c1ccc(O)c(O)c1`: the inhibition was 51% (active).

As to `Cc1ccc(OCCCCNC(C)(C)C)c(C)c1`, the inhibition is 2% (inactive).

Take `Cc1cc(/C=C(\C#N)C(=O)Nc2ccc(F)cc2)c(C)n1-c1ccc2c(c1)OCO2`: the inhibition was 7% (inactive).

Consider `O=C(N/N=C/c1ccc([N+](=O)[O-])cc1)c1ccccn1`, for which the inhibition is 7% (inactive).

Consider `Cc1c(N2C(=O)S/C(=C\c3ccccc3)C2=O)c(=O)n(-c2ccccc2)n1C`, for which the inhibition was 0% (inactive).

Regarding `CC(NC(=O)/C(C#N)=C/c1ccc(N(C)C)c(Br)c1)c1ccccc1` (stereo not drawn), the inhibition is 15% (inactive).

In the case of `COc1cc(/C=C2\C(=O)N(c3nc(-c4ccc(Cl)cc4)cs3)N=C2C)cc(OC)c1OC`, the inhibition is 45% (inactive).

For the molecule `O=C1S/C(=C/c2ccc(F)cc2)C(=O)N1CNc1ccc(I)cc1`, the inhibition is 4% (inactive).

Consider `COc1ccc(C2CC(c3ccc(Cl)cc3)=NN2c2nc(-c3cccc(N4C(=O)c5ccccc5C4=O)c3)cs2)cc1OC` (stereo not drawn), for which the inhibition is 53% (active).

For the molecule `CCOc1ccc(OCCCCOc2ccccc2C)cc1`, the inhibition was 18% (inactive).

As for `Cc1csc(N/N=C/c2c(F)cccc2Cl)n1`, the inhibition was 18% (inactive).

As for `O=C(/C=C/c1ccco1)Nc1ccc(-c2nc3cc(Cl)ccc3o2)cc1`, the inhibition was 51% (active).

For the molecule `O=C(COc1ccc(Br)cc1)Nc1cccc(-c2nc3cc(Cl)ccc3o2)c1`, the inhibition was 12% (inactive).

As to `COc1ccc(OC)c(N(CC(=O)N/N=C/c2cc(Br)ccc2OC)S(=O)(=O)c2ccccc2)c1`, the inhibition was 2% (inactive).

`O=C(CSc1n[nH]c(-c2ccncc2)n1)c1ccc(O)cc1O`: the inhibition was 15% (inactive).

As to `O=C(c1ccccc1)c1ccc(NC(=O)c2sc3ccccc3c2Cl)cc1`, the inhibition is 18% (inactive).

With `O=C1CS/C(=N/N=C/c2ccc(-c3ccc(Cl)cc3)o2)N1`, the inhibition is 21% (inactive).

In the case of `Cc1ccc(N2NC(=O)/C(=C/c3ccc(O)c(O)c3)C2=O)cc1C`, the inhibition was 52% (active).

As to `Cc1ccc2nc(-c3cccc(NC(=O)c4ccc(C)c([N+](=O)[O-])c4)c3)oc2c1`, the inhibition is 6% (inactive).

With `COc1ccccc1N1CCN(C(=O)c2ccc(CN(c3cc(Cl)ccc3C)S(=O)(=O)c3ccccc3)cc2)CC1`, the inhibition was 1% (inactive).

Turning to `C=CCC(C(=O)c1ccccc1)C(=O)C(C)(C)OC` (stereo not drawn), the inhibition is 7% (inactive).

With `Cc1cc([N+](=O)[O-])ccc1-c1ccc(C(=O)Nc2ccc3oc(-c4ccccc4)nc3c2)o1`, the inhibition was 15% (inactive).

Consider `NN1CCN(Cc2cccc3ccccc23)CC1`, for which the inhibition is 7% (inactive).

In the case of `Cc1ccc2oc(-c3cccc(NC(=O)c4ccc(-c5ccc([N+](=O)[O-])cc5)o4)c3C)nc2c1`, the inhibition is 20% (inactive).

As to `CCOC(=O)C1=C(C)N=c2s/c(=C\c3ccc(-c4ccc(OC)cc4[N+](=O)[O-])o3)c(=O)n2C1c1ccc(C)cc1` (stereo not drawn), the inhibition was 44% (inactive).

`COc1ccc(-c2c(C#N)c(N)nc(SCC(=O)OCc3ccccc3)c2C#N)cc1`: the inhibition was 15% (inactive).

With `CCOC(=O)C1=C(C)N=c2s/c(=C\c3ccc(-c4ccc(Cl)cc4)o3)c(=O)n2C1c1ccc(SC)cc1` (stereo not drawn), the inhibition is 0% (inactive).

For the molecule `Cc1sc2nc(-c3ccccc3)[nH]c(=O)c2c1C`, the inhibition is 10% (inactive).

Consider `O=C(Cc1ccc(Cl)cc1)Nc1ccc2oc(-c3ccccc3Br)nc2c1`, for which the inhibition is 24% (inactive).

`O=C(Nc1ccc2ccccc2c1)c1cc(I)ccc1Cl`: the inhibition is 23% (inactive).

For `CCOc1ccc(/C=C(/C#N)c2nc3ccccc3[nH]2)cc1OC`, the inhibition is 0% (inactive).

On to `COC(=O)C1=C(C)N=c2s/c(=C\c3ccccc3F)c(=O)n2C1c1ccc(OC)cc1` (stereo not drawn), for which the inhibition was 11% (inactive).

Turning to `Cc1sc2nc(SCC(=O)c3ccc(O)c(O)c3)[nH]c(=O)c2c1C`, the inhibition was 75% (active).

Consider `O=C1NC(=O)C(=Cc2cn(-c3ccccc3)nc2-c2ccc(Cl)cc2)C(=O)N1`, for which the inhibition was 41% (inactive).

With `Cc1ccc(O)c(/C=N/n2c(-c3ccccc3)n[nH]c2=S)c1`, the inhibition was 13% (inactive).

Take `CCOC(=O)C1=C(C)NC2=C(C(=O)CC(c3ccc(OC)cc3)C2)C1c1ccc(OC)c(OC)c1` (stereo not drawn): the inhibition was 11% (inactive).

Regarding `O=C(COc1cccc(Cl)c1)N=Nc1c(O)[nH]c(=O)[nH]c1=O`, the inhibition was 10% (inactive).

Turning to `COc1ccc(N2C(=O)/C(=C\c3ccc(O)c(O)c3)SC2=S)cc1`, the inhibition was 77% (active).

As for `Cc1ccc(-n2nc3cc(C)c(NC(=O)c4ccccc4[N+](=O)[O-])cc3n2)cc1`, the inhibition was 15% (inactive).

Regarding `CC/C(=C1\C(=O)N(c2nc3ccccc3s2)N=C1C(F)(F)F)N1CCCCC1`, the inhibition is 5% (inactive).

With `COc1ccc(CN(CCC(c2ccccc2OC)C2CCOC(C)(C)C2)C(C)=O)cc1` (stereo not drawn), the inhibition is 17% (inactive).

As for `CCOc1ccc(NC(=O)c2ccc(-c3ccc([N+](=O)[O-])cc3OC)o2)cc1`, the inhibition was 36% (inactive).

For the molecule `O=C1C(Cl)=CC(=NS(=O)(=O)c2ccc(Cl)cc2)C=C1Cl`, the inhibition is 28% (inactive).

On to `O=C(N/N=C\c1cc(Br)ccc1O)c1cnccn1`, for which the inhibition was 7% (inactive).

Regarding `COc1cccc(OCCn2cc(C=C3C(=O)NC(=S)NC3=O)c3ccccc32)c1`, the inhibition is 57% (active).

With `CC(=O)Oc1ccc2c(=O)c(-c3nc4ccccc4[nH]3)c(C)oc2c1`, the inhibition is 3% (inactive).

As to `O=C1NC(=O)C(=Cc2ccccc2OCc2ccccc2F)C(=O)N1`, the inhibition is 4% (inactive).

Take `CCC(C(=O)N1c2ccccc2C(C)=CC1(C)C)c1ccccc1` (stereo not drawn): the inhibition is 50% (active).

With `C=C(C)C(C)(C#CCN1CCCCC1)OC(C)=O` (stereo not drawn), the inhibition is 8% (inactive).

Consider `CC(C)=NNC(=O)/C(=C/C=C/c1ccccc1)NC(=O)c1ccccc1`, for which the inhibition is 7% (inactive).

In the case of `CC1=C(C(=O)OCCc2ccccc2)C(c2ccc(O)cc2)C2=C(CCCC2=O)N1` (stereo not drawn), the inhibition was 2% (inactive).

Consider `CC1=C/C(=N/S(=O)(=O)c2ccc(C)cc2)C=C(Cl)C1=O`, for which the inhibition is 17% (inactive).

Take `COc1ccc(/C=C(C(=O)O)/C(C)=C/C(=O)O)c(OC)c1`: the inhibition was 7% (inactive).

Regarding `Cc1ccc(-c2cc(=O)c3cc(Cl)ccc3o2)cc1`, the inhibition is 5% (inactive).

`CC1=NN(c2ccc(C)cc2)C(=O)/C1=C\c1ccc2c(c1)OCO2`: the inhibition is 2% (inactive).

`COc1ccc(NC(=O)/C=C/c2ccc(C)o2)cc1`: the inhibition is 21% (inactive).

Turning to `O=C(Nc1ccccc1)c1c(NC(=S)Nc2ccccc2)sc2c1CCCC2`, the inhibition was 46% (inactive).

Consider `N#Cc1c(-c2ccco2)c2c([nH]c1=S)CCCC2`, for which the inhibition is 63% (active).

On to `Cc1ccc(C(=O)COC(=O)c2cccc(N3C(=O)C4C5C=CC(C6CC56)C4C3=O)c2)cc1` (stereo not drawn), for which the inhibition is 9% (inactive).

`Cc1cccc2c1[nH]c1nc(N/N=C\c3cccc(O)c3)nnc12`: the inhibition was 14% (inactive).

For `O=C(N/N=C/c1ccc(O)c(O)c1)c1ccc(Br)cc1`, the inhibition is 41% (inactive).

With `O=c1nc(/C=C/c2ccc(-c3ccc(F)c(Cl)c3)o2)cc(C(F)(F)F)[nH]1`, the inhibition is 48% (inactive).

Consider `O=C(N/N=C/c1ccc(Cl)cc1Cl)c1ccccc1Cl`, for which the inhibition is 5% (inactive).

Regarding `Cc1ccc(C2=CC(=O)N(c3cccc(C(F)(F)F)c3)C2=O)cc1`, the inhibition is 10% (inactive).

In the case of `CCN(CC)C(=O)C(=O)N/N=C/c1ccco1`, the inhibition is 5% (inactive).

For `O=C1c2ccccc2CCC1C1(O)C(=O)Nc2ccc(Br)cc21` (stereo not drawn), the inhibition is 2% (inactive).

Take `COc1ccc(N2C(=O)C(=O)/C(=C(\O)c3ccc([N+](=O)[O-])cc3)C2c2ccc(Br)cc2)cc1` (stereo not drawn): the inhibition was 4% (inactive).

Turning to `C=CCOc1ccc(/C=C2/C(=O)NC(=O)N(c3ccccc3F)C2=O)cc1`, the inhibition was 7% (inactive).

Consider `N=C1S/C(=C\c2ccc3c(c2)OCO3)C(=O)N1c1ccc(F)cc1`, for which the inhibition was 43% (inactive).

Turning to `CCOc1ccc(N2C(=O)NC(=O)/C(=C\c3ccccc3)C2=O)cc1`, the inhibition is 0% (inactive).

With `CC(=O)N(C1=C(Cl)C(=O)c2ccccc2C1=O)c1ccc(Cl)cc1`, the inhibition is 32% (inactive).

`Cc1ccccc1OCCOC(=O)Nc1ccc(Cl)c(Cl)c1`: the inhibition is 51% (active).

In the case of `Cc1c(Cl)cccc1-c1ccc(C(=O)Nc2ccc(-c3nc4ccccc4o3)cc2)o1`, the inhibition was 54% (active).

For `O=C(Nc1ncc(S(=O)(=O)c2ccc([N+](=O)[O-])cc2)s1)c1ccccc1Cl`, the inhibition is 54% (active).

Regarding `Nc1ccc(S(=O)(=O)O)c2cccc(S(=O)(=O)O)c12`, the inhibition was 6% (inactive).

With `O=C(Nc1ccc(O)cc1)c1ccc2c(c1)C(=O)N(c1cccc(N3C(=O)c4ccc(C(=O)Nc5ccc(O)cc5)cc4C3=O)n1)C2=O`, the inhibition is 54% (active).

Turning to `Cc1ccc(OCCOc2cccc(/C=C3\SC(=S)NC3=O)c2)c(C)c1`, the inhibition was 40% (inactive).

Take `S=C(NCCc1ccccn1)Nc1ccc(Cl)c(Cl)c1`: the inhibition was 59% (active).
